Screening results from PubChem BioAssay.
In the library only some 2.2% were active in any assay of this set; here they are far more common.
GC-B act: GC-B (human) receptor activation. AID 1920062. P20594. activation, % at 10 µM. actives 0.11% (n = 370,000). HEK293-GC-B cells, CNP EC30, cGMP TR-FRET; 0% at EC30 CNP, 100% saturating CNP;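 active = activation at 10 µM reaching about 35% in either raw or pattern-adjusted values, limit read from the data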
proKLK7 act: proKLK7 (human) activation, primary screen; activation, % at 7 µM; purified proKLK7, EDANS-DABCYL substrate fluorescence; 100% is mature enzyme control, 0% vehicle; AID 652039; P49862; actives 0.9% (n = 370,000);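 active = activation above the mean of all tested compounds plus 3 SD, computed per campaign excluding outliers beyond control limits, cut at about 13% in these data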
ADAM17 inh: inhibits human ADAM17. P78536. recombinant ADAM17, EDANS/DABCYL FRET peptide cleavage. inhibition, % at 6.95 µM. actives 0.83% (n = 370,000). AID 720648;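 active = inhibition above the mean of compounds lying between control limits plus 3 SD, set per campaign, cut at about 8.5% in these data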;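 also: 0% = DMSO-only wells as the low control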
GC-A act: GC-A (human) enzyme activation; P16066; HEK293 GC-A cells, cGMP TR-FRET, EC30 ANP; 0% at EC30 ANP, 100% saturating ANP; activation, % at 10 µM; actives 0.14% (n = 370,000); in the data active = activation above about 40%
ADAM10 inh: ADAM10 inhibition, QFRET primary screen; recombinant ADAM10, EDANS/DABCYL FRET peptide cleavage, 3 h; actives 0.62% (n = 370,000); O14672; inhibition, % at 7 µM;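 active = inhibition above a per-campaign cutoff equal to the mean of compounds falling between control-based bounds plus 3 SD, cut at about 20% in these data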;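 also: 0% = DMSO wells while the 100% control is not disclosed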
KLK7 act conf: confirmation of human kallikrein-7 zymogen activators. shares compounds with proKLK7 act. purified proKLK7, EDANS-DABCYL substrate fluorescence; scaled: vehicle 0, mature enzyme 100. activation, % at 7 µM. actives 68% (n = 3,200);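 active = activation, as change over the incubation, above the mean of all tested compounds plus 3 SD, cut at about 13% in these data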
EDANS interfere: fluorescence interference counter-screen for KLK7 activators; shares compounds with proKLK7 act; EDANS-DABCYL substrate fluorescence interference, no enzyme, 4 h; solvent 0%, active enzyme control 100%; activation, % at 7 µM; actives 80% (n = 3,200); AID 686952;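 active = activation above the all-compound mean plus 3 SD, ignoring values outside control-based bounds, cut at about 4.8% in these data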;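 also: value is the 4 h activation minus the activation read at time zero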
An asterisk follows results filed as active; ! = not active in a repeat.

Results for Clc1ccccc1-c1nc(-c2ccc(Br)o2)no1 ?
GC-B act: -5; proKLK7 act: -1; ADAM17 inh: -5; GC-A act: 2; ADAM10 inh: -9

Results for CC(=O)Nc1cccc(C(=O)OC(C(=O)c2ccc(C)c(C)c2)c2ccccc2)c1 (configuration not stated) ?
GC-B act: 3; proKLK7 act: 0; ADAM17 inh: 3; GC-A act: -7; ADAM10 inh: 12

Results for C[n+]1c2cc(N)ccc2cc2ccc(N)cc21 ?
GC-B act: -16; proKLK7 act: 34*!; ADAM17 inh: -23; GC-A act: -5; ADAM10 inh: -80; KLK7 act conf: 56*; EDANS interfere: 59*

Results for O=C(COC(=O)/C=C/c1ccc(OC(F)F)cc1)Nc1cccc(S(=O)(=O)N2CCCC2)c1 ?
GC-B act: 4; proKLK7 act: 0; ADAM17 inh: 4; GC-A act: 0; ADAM10 inh: 10

Results for COc1ccc(OC)c(NC(=S)NCc2ccc(S(N)(=O)=O)cc2)c1 ?
GC-B act: 2; proKLK7 act: 0; ADAM17 inh: -2; GC-A act: 0; ADAM10 inh: 0

What do the screens show for `COc1ccc(-c2cc(C(F)(F)F)nc(SCC(=O)N(C)Cc3cn(C)nc3C)n2)cc1OC`?
GC-B act: -7; proKLK7 act: 32*; ADAM17 inh: -113; GC-A act: 5; ADAM10 inh: -345; KLK7 act conf: 3; EDANS interfere: 1

What do the screens show for `COc1ccc(C(=O)C[n+]2ccc3c(c2)nc(Cc2ccccc2)n3C)cc1`?
GC-B act: -1; proKLK7 act: 0; ADAM17 inh: -3; GC-A act: 7; ADAM10 inh: -6

What do the screens show for `CCOC(=O)Cn1nc(-c2ccc(Cl)cc2)cc1N`?
GC-B act: 4; proKLK7 act: -1; ADAM17 inh: 4; GC-A act: 5; ADAM10 inh: 3

Results for COC(=O)[C@]12C[C@H](CC(=O)NCC34CC5CC(CC(C5)C3)C4)C(=O)N(Cc3ccco3)C1=C[C@H](C1CCCC1)O[C@@H]2C ?
GC-B act: -14; proKLK7 act: 1; ADAM17 inh: 6; GC-A act: -13; ADAM10 inh: 18

How did COc1ccccc1-c1cc(C(=O)O)c2c(=O)n(C)c(=O)n(Cc3ccccc3)c2n1 do in these assays?
GC-B act: 5; proKLK7 act: 1; ADAM17 inh: -118; GC-A act: 7; ADAM10 inh: -335

What do the screens show for `COC(=O)c1ccc2c(C)c(C3(O)CCCCC3)[nH]c2c1`?
GC-B act: 2; proKLK7 act: 38*; ADAM17 inh: inactive; GC-A act: -2; ADAM10 inh: inactive; KLK7 act conf: -80; EDANS interfere: -82

Results for CCC(C)Nc1nc(C)nc2c1nnn2Cc1ccccc1 (configuration not stated) ?
GC-B act: 5; proKLK7 act: 0; ADAM17 inh: 1; GC-A act: 6; ADAM10 inh: 6

How did O=C(CCc1n[nH]c(=O)[nH]c1=O)Nc1cccc([N+](=O)[O-])c1 do in these assays?
GC-B act: -2; proKLK7 act: 16*; ADAM17 inh: 6; GC-A act: 2; ADAM10 inh: 3; KLK7 act conf: -1; EDANS interfere: 0

What do the screens show for `N#CC1=C(N)Oc2cc(N)ccc2C1c1ccccc1Cl` (configuration not stated)?
GC-B act: 5; proKLK7 act: 20*; ADAM17 inh: -77; GC-A act: 38; ADAM10 inh: -233; KLK7 act conf: 4; EDANS interfere: 5.8*

Results for COc1ccc(S(=O)(=O)Nc2cccc(C(C)=O)c2)cc1Br ?
GC-B act: -7; proKLK7 act: 0; ADAM17 inh: -2; GC-A act: -5; ADAM10 inh: -5

Results for O=C(Oc1ccc2ccc(=O)oc2c1)c1ccccc1 ?
GC-B act: -3; proKLK7 act: 242*; ADAM17 inh: -374; GC-A act: 6; ADAM10 inh: inactive; KLK7 act conf: 589*; EDANS interfere: 593*

What do the screens show for `O=c1cccc2n1Cc1cc3ccccc3nc1-2`?
GC-B act: 3; proKLK7 act: 47*; ADAM17 inh: inactive; GC-A act: 11; ADAM10 inh: inactive; KLK7 act conf: 60*; EDANS interfere: 69*

How did CCc1ccc(C2=CC(c3cc(Br)ccc3F)n3ncnc3N2)cc1 (configuration not stated) do in these assays?
GC-B act: 2; proKLK7 act: 13*; ADAM17 inh: -103; GC-A act: 11; ADAM10 inh: -264; KLK7 act conf: 4; EDANS interfere: 4.9*

How did CN(C)c1ccc(C2C3C(=O)N(c4ccc(C(=O)O)cc4)C(=O)C3ON2c2ccccc2)cc1 (configuration not stated) do in these assays?
GC-B act: 5; proKLK7 act: 63*; ADAM17 inh: -16; GC-A act: 2; ADAM10 inh: -33; KLK7 act conf: 0; EDANS interfere: 1

Results for CCCC(c1nnnn1C(C)(C)CC)N(Cc1ccco1)Cc1cc2ccc(OC)cc2[nH]c1=O (configuration not stated) ?
GC-B act: -3; proKLK7 act: 19*; ADAM17 inh: -185; GC-A act: -7; ADAM10 inh: inactive; KLK7 act conf: -2; EDANS interfere: -1

What do the screens show for `CCOC(=O)c1c(-c2ccccc2)cn2c(C)cc(C)nc12`?
GC-B act: 2; proKLK7 act: 13*; ADAM17 inh: -168; GC-A act: 3; ADAM10 inh: inactive; KLK7 act conf: 6; EDANS interfere: -2

What do the screens show for `CN(C(=O)c1ccncc1)c1nnc(-c2cnccn2)s1`?
GC-B act: 7; proKLK7 act: 33*; ADAM17 inh: -4; GC-A act: -2; ADAM10 inh: -15; KLK7 act conf: 77*; EDANS interfere: 82*

What do the screens show for `C=C(C)Cn1c2ccc(NC(=O)NCCc3ccccc3)cc2c(=O)n1C`?
GC-B act: -1; proKLK7 act: 27*; ADAM17 inh: inactive; GC-A act: -1; ADAM10 inh: inactive; KLK7 act conf: 8; EDANS interfere: 20*

What do the screens show for `Cc1ccc(C)c(N(C(=O)c2nsc(Cl)c2Cl)C(C(=O)NC2CCCC2)c2ccc(O)cc2)c1` (configuration not stated)?
GC-B act: -20; proKLK7 act: 0; ADAM17 inh: 0; GC-A act: -34; ADAM10 inh: 2

What do the screens show for `CCN1CCN(c2nc(-c3ccccc3)c3ccccc3n2)CC1`?
GC-B act: 2; proKLK7 act: 28*; ADAM17 inh: -202; GC-A act: -5; ADAM10 inh: inactive; KLK7 act conf: -10; EDANS interfere: -6
